# In PubChem BioAssay AID504406 (Broad Institute, 2011):
# Screen size: about 320,000 compounds; about 190 (0.059%) were called active. The full list was thinned out, with actives kept by preference. A number with no mark means an inactive call. No stated cut-off is given here; in the data, active means inhibition above about 10% (passing the limit was not always enough); inconclusive means no clear call, values can overlap the other calls.
# Target: UDP-galactopyranose mutase (Mycobacterium tuberculosis (strain ATCC 25618 / H37Rv)) (UniProt P9WIQ1)
# Assay: M. tuberculosis UGM enzyme inhibitors, primary screen, biochemical, fluorescence polarization, single point (AID 504406)
# Conditions: purified UGM, fluorescence polarization probe displacement; at 10 µM; stronger effect = higher value
# Chain of UDP-galactopyranose mutase (Mycobacterium tuberculosis (strain ATCC 25618 / H37Rv)) (P9WIQ1 whole entry, looked up): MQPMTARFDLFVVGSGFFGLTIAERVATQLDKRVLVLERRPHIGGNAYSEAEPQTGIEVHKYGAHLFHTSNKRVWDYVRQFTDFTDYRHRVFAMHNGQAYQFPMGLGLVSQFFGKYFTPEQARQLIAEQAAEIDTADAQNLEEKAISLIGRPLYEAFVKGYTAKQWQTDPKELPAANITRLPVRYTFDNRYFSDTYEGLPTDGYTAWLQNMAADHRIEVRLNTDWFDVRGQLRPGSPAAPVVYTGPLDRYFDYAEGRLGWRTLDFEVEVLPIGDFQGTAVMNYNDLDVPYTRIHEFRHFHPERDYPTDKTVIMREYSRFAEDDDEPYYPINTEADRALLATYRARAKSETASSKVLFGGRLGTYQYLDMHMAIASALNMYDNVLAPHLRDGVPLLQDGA
row,Compound,inhibition [%]
1,O=C1CCc2cc(S(=O)(=O)Nc3ccc(C(F)(F)F)cc3)cc3c2N1CC3,-0.849
2,O=c1c2ccccc2cnn1Cc1n[nH]c(=S)n1-c1ccccc1F,-0.397
3,O=C(CN1C(=O)COc2ccc(Cl)cc21)N1CCOCC1,-2.04
4,Cn1c(=O)[nH]c(=O)c2c1nc(NCCCn1ccnc1)n2Cc1cccc(Br)c1,1.02
5,CC(C)N1C(=S)SC(C)(C)C1n1oc(=O)n(-c2ccc(Cl)c(Cl)c2)c1=O (stereo not given),-0.52
6,CC(=O)C1=C(O)C(=O)N(c2ccc(S(N)(=O)=O)cc2)C1c1ccccc1F (stereo not given),3.63
7,COc1cc(CC(=O)N2CCC(n3nccc3NC(=O)C3CC3)CC2)cc(OC)c1OC,0.38
8,O=C(CC1Oc2ccccc2NC1=O)NCCCN1CCN(Cc2ccccc2)CC1 (stereo not given),-0.871
9,ONC(=Nc1ccccc1)c1ccccc1Cl,0.392
10,COc1cc(OC)cc(/C(N)=N/O)c1,1.41
11,Cc1nc(NCc2ccccc2)c(C(N)=O)c2c1COC(C)(C)C2,-0.415
12,O=C(C[n+]1cc(Br)cc2ccccc21)c1ccc(F)cc1,-0.457
13,O=C(Nc1ccc([N+](=O)[O-])cc1)OCCc1ccccn1,-0.463
14,CCn1c(SCC(=O)Nc2sc(C)c(C)c2C#N)nnc1C1CC1,2.46
15,COc1cccc(CNS(=O)(=O)c2ccc3c(c2)N(C(C)=O)CCS3)c1,0.635
16,CCN(CC)CCn1cnc2c1c(=O)n(CCOC(=O)c1cc(OC)c(OC)c(OC)c1)c(=O)n2C,0.786
17,O=C(Nc1ccc(F)c(Cl)c1)C1CCN(S(=O)(=O)c2cccnc2)CC1,0.143
18,CCN(CCCCOC(=O)c1ccc(OC)c(OC)c1)C(C)Cc1ccc(OC)cc1 (stereo not given),0.111
19,CC(C)(C)CN1CCNC(=O)C1CC(=O)NC1Cc2ccccc2C1 (stereo not given),-0.537
20,CC(CCc1ccccc1)NCC(O)c1cccc([N+](=O)[O-])c1 (stereo not given),-0.221
21,CC(CNC(=O)Cn1cnc2c(OCc3ccccc3)ncnc21)c1ccccc1 (stereo not given),-1.84
22,O=C(NCCN1CCOCC1)c1cc(Sc2cccc(Cl)c2)nc2ccccc12,-0.717
23,O=C(Cc1ccccc1F)NC1CCSc2ccccc21 (stereo not given),1.04

row,Compound,inhibition [%]
1,COCCCNC(=O)CC1C[C@H](C(=O)N2CCCCC2)[C@@]2(CCc3ccccc3)c3[nH]c4ccccc4c3CCN2C1=O (stereo not given in full),-1.3
2,Cc1ccc(C(O)P(=O)(OC(C)C)c2ccc(N(C)C)cc2)cc1 (stereo not given),-1.46
3,Cc1ccc(C(=O)CSc2nc3ccccc3c(=O)n2N)o1,-2.34
4,CC(C)(C)c1cc[n+](-c2[nH]c(=O)sc2/C=N/N=C(\[O-])c2ccccc2)cc1,0.838
5,CCOC(=O)N1CCC(Nc2c(NCCCN3CCN(CC)CC3)c(=O)c2=O)CC1,-1.72
6,COc1ccc(OC)c(CCNC(=O)CCn2ccc3cc(S(=O)(=O)N4CCCC4)ccc32)c1,-0.0435
7,COc1cc(/C=C/C(=O)OCC(=O)NC2CC2)cc(OC)c1OC,0.117
8,COc1cccc(/C=N/NC(=O)C(=O)N2CCCC2)c1,-1.54
9,COc1cc(NC(=O)C2=C(C)OCCS2)c(Cl)cc1C(=O)NCCN1CCN(C)CC1,-0.476
10,COc1cccc(C2=CC(=O)C[C@H](c3ccc(OC)c(OC)c3)C2)c1,-3.83
11,COC(=O)/C=C(\Oc1ccccc1)C1(O)CCCCC1,-0.0675
12,COc1cccc(NC(=S)N(CCc2c(C)[nH]c3ccccc23)Cc2ccco2)c1,5.05
13,COc1ccc(CCN2C(=O)c3[nH]nc(-c4ccccc4O)c3C2c2ccc(C)cc2)cc1OC (stereo not given),2.57
14,COc1ccc(N2CCN(C(=O)c3cccs3)CC2)cc1,-0.405
15,O=C(Cc1cccs1)NCc1cccc(C(F)(F)F)c1,0.316
16,Cn1c(=O)c2c(nc(OCc3cccnc3)n2Cc2ccccc2)n(C)c1=O,7.96
17,O=C(NCc1nnc(SCC(=O)N2CCCc3ccccc32)o1)c1ccccc1F,-0.239
18,Cc1ccc2c(c1)C1CN(C)CCC1N2S(=O)(=O)c1ccc(Oc2ccc([N+](=O)[O-])cc2)cc1 (stereo not given),3.72
19,COc1ccc(N2CCN(S(=O)(=O)c3cc(Br)cnc3N)CC2)cc1,1.41
20,CN1CCN(Cc2nc3cc(NC(=O)COc4ccc([N+](=O)[O-])cc4)ccc3n2C)CC1,-1.12
21,Cc1cc(NC(=O)CCS(=O)(=O)c2ccc(F)cc2)no1,1.59
22,CCOc1cc(C(=O)Nc2ccc(S(=O)(=O)Nc3cnc4ccccc4n3)cc2)cc(OCC)c1OCC,-1.61
